# Source: publication PMC11006913
# Biological target: HOXA4 (Homo sapiens, UniProt Q00056 201-287, W262R)
# Experiment: PBM; 200 nM protein, PBS
# Settings: dsDNA, one strand shown
# Sequence of HOXA4 (Homo sapiens, UniProt Q00056 201-287, W262R) (Q00056 201-287 W262R): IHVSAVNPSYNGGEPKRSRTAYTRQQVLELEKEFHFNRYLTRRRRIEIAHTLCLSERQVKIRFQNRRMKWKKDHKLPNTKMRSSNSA
row,Sequence,binding signal
1,GGCGAGCC,"9.78 upbm affinity estimate (log intensity, higher = more binding, comparable within an allelic series)"
2,CCGGCACG,"9.89 upbm affinity estimate (log intensity, higher = more binding, comparable within an allelic series)"
3,AGGGCGAG,"9.83 upbm affinity estimate (log intensity, higher = more binding, comparable within an allelic series)"
4,AGCTCCCC,"9.71 upbm affinity estimate (log intensity, higher = more binding, comparable within an allelic series)"
5,AACGAATT,"10.3 upbm affinity estimate (log intensity, higher = more binding, comparable within an allelic series)"
6,CACACCGG,"9.76 upbm affinity estimate (log intensity, higher = more binding, comparable within an allelic series)"
7,ACCTGCCG,"9.93 upbm affinity estimate (log intensity, higher = more binding, comparable within an allelic series)"
8,AGTCCCCG,"9.96 upbm affinity estimate (log intensity, higher = more binding, comparable within an allelic series)"
9,CACGGTGC,"9.98 upbm affinity estimate (log intensity, higher = more binding, comparable within an allelic series)"
10,CAGGGGGA,"9.68 upbm affinity estimate (log intensity, higher = more binding, comparable within an allelic series)"
11,AAGCTAAT,"10.3 upbm affinity estimate (log intensity, higher = more binding, comparable within an allelic series)"
12,CACCCTGG,"9.95 upbm affinity estimate (log intensity, higher = more binding, comparable within an allelic series)"
13,ATATTGAG,"10.3 upbm affinity estimate (log intensity, higher = more binding, comparable within an allelic series)"
14,CTCCCACC,"9.83 upbm affinity estimate (log intensity, higher = more binding, comparable within an allelic series)"
15,CCTGGGCG,"9.75 upbm affinity estimate (log intensity, higher = more binding, comparable within an allelic series)"
16,AATCCCCC,"9.83 upbm affinity estimate (log intensity, higher = more binding, comparable within an allelic series)"
17,AATCGATG,"10.4 upbm affinity estimate (log intensity, higher = more binding, comparable within an allelic series)"
18,CCTCCGTC,"9.85 upbm affinity estimate (log intensity, higher = more binding, comparable within an allelic series)"
19,ACCCGTAG,"9.8 upbm affinity estimate (log intensity, higher = more binding, comparable within an allelic series)"
20,GATTTATA,"10.4 upbm affinity estimate (log intensity, higher = more binding, comparable within an allelic series)"

row,Sequence,binding signal
1,GGACTCCC,"9.88 upbm affinity estimate (log intensity, higher = more binding, comparable within an allelic series)"
2,AATTGTTC,"10.4 upbm affinity estimate (log intensity, higher = more binding, comparable within an allelic series)"
3,CCTCCAGC,"9.79 upbm affinity estimate (log intensity, higher = more binding, comparable within an allelic series)"
4,AACATTAG,"10.2 upbm affinity estimate (log intensity, higher = more binding, comparable within an allelic series)"
5,CCAGCCGG,"9.8 upbm affinity estimate (log intensity, higher = more binding, comparable within an allelic series)"
6,CAATCACG,"10.3 upbm affinity estimate (log intensity, higher = more binding, comparable within an allelic series)"
7,CCTCGTCC,"9.94 upbm affinity estimate (log intensity, higher = more binding, comparable within an allelic series)"
8,CTAATCTA,"10.3 upbm affinity estimate (log intensity, higher = more binding, comparable within an allelic series)"
9,ACGTTAAT,"10.6 upbm affinity estimate (log intensity, higher = more binding, comparable within an allelic series)"
10,CATGATTA,"10.4 upbm affinity estimate (log intensity, higher = more binding, comparable within an allelic series)"
11,CCCATGGC,"9.82 upbm affinity estimate (log intensity, higher = more binding, comparable within an allelic series)"
12,CCAGCGGG,"9.83 upbm affinity estimate (log intensity, higher = more binding, comparable within an allelic series)"
13,TAAAATTA,"10.3 upbm affinity estimate (log intensity, higher = more binding, comparable within an allelic series)"
14,ACGTTTAG,"10.2 upbm affinity estimate (log intensity, higher = more binding, comparable within an allelic series)"
15,ATAAATCG,"10.2 upbm affinity estimate (log intensity, higher = more binding, comparable within an allelic series)"
16,GAGTAATA,"10.3 upbm affinity estimate (log intensity, higher = more binding, comparable within an allelic series)"
17,ACCCTAGG,"9.88 upbm affinity estimate (log intensity, higher = more binding, comparable within an allelic series)"
18,GACCCCCC,"9.49 upbm affinity estimate (log intensity, higher = more binding, comparable within an allelic series)"
19,CAGACCTC,"9.86 upbm affinity estimate (log intensity, higher = more binding, comparable within an allelic series)"
20,CAATTTAG,"10.5 upbm affinity estimate (log intensity, higher = more binding, comparable within an allelic series)"

# Biological target: HOXA4 (Homo sapiens, UniProt Q00056 201-287, R217L)
# Experiment: PBM; 200 nM protein, PBS
# Settings: dsDNA, one strand shown
# Sequence of HOXA4 (Homo sapiens, UniProt Q00056 201-287, R217L) (Q00056 201-287 R217L): as the sequence (Q00056 201-287 W262R) above, with R17L, R62W counted along it
row,Sequence,binding signal
1,GGCGAGCC,"9.59 upbm affinity estimate (log intensity, higher = more binding, comparable within an allelic series)"
2,CCGGCACG,"9.91 upbm affinity estimate (log intensity, higher = more binding, comparable within an allelic series)"
3,AGGGCGAG,"9.74 upbm affinity estimate (log intensity, higher = more binding, comparable within an allelic series)"
4,AGCTCCCC,"9.69 upbm affinity estimate (log intensity, higher = more binding, comparable within an allelic series)"
5,CACACCGG,"9.68 upbm affinity estimate (log intensity, higher = more binding, comparable within an allelic series)"
6,ACCTGCCG,"9.82 upbm affinity estimate (log intensity, higher = more binding, comparable within an allelic series)"
7,AGTCCCCG,"9.67 upbm affinity estimate (log intensity, higher = more binding, comparable within an allelic series)"
8,CACGGTGC,"9.8 upbm affinity estimate (log intensity, higher = more binding, comparable within an allelic series)"
9,CAGGGGGA,"9.64 upbm affinity estimate (log intensity, higher = more binding, comparable within an allelic series)"
10,CACCCTGG,"9.74 upbm affinity estimate (log intensity, higher = more binding, comparable within an allelic series)"
11,CTCCCACC,"9.72 upbm affinity estimate (log intensity, higher = more binding, comparable within an allelic series)"
12,CCTGGGCG,"9.75 upbm affinity estimate (log intensity, higher = more binding, comparable within an allelic series)"
13,AATCCCCC,"9.86 upbm affinity estimate (log intensity, higher = more binding, comparable within an allelic series)"
14,CCTCCGTC,"9.8 upbm affinity estimate (log intensity, higher = more binding, comparable within an allelic series)"
15,ACCCGTAG,"9.7 upbm affinity estimate (log intensity, higher = more binding, comparable within an allelic series)"
16,GGACTCCC,"9.72 upbm affinity estimate (log intensity, higher = more binding, comparable within an allelic series)"
17,CCTCCAGC,"9.82 upbm affinity estimate (log intensity, higher = more binding, comparable within an allelic series)"
18,AACATTAG,"10.8 upbm affinity estimate (log intensity, higher = more binding, comparable within an allelic series)"
19,CCAGCCGG,"9.68 upbm affinity estimate (log intensity, higher = more binding, comparable within an allelic series)"
20,CAATCACG,"10.8 upbm affinity estimate (log intensity, higher = more binding, comparable within an allelic series)"
21,CCTCGTCC,"9.95 upbm affinity estimate (log intensity, higher = more binding, comparable within an allelic series)"
22,ACGTTAAT,"11.6 upbm affinity estimate (log intensity, higher = more binding, comparable within an allelic series)"
23,CATGATTA,"11.4 upbm affinity estimate (log intensity, higher = more binding, comparable within an allelic series)"
24,CCCATGGC,"9.81 upbm affinity estimate (log intensity, higher = more binding, comparable within an allelic series)"
25,CCAGCGGG,"9.65 upbm affinity estimate (log intensity, higher = more binding, comparable within an allelic series)"
26,ACCCTAGG,"9.89 upbm affinity estimate (log intensity, higher = more binding, comparable within an allelic series)"
27,GACCCCCC,"9.56 upbm affinity estimate (log intensity, higher = more binding, comparable within an allelic series)"
28,CAGACCTC,"9.83 upbm affinity estimate (log intensity, higher = more binding, comparable within an allelic series)"
